# Rows were chosen to be rich in hits. Some 1.6% of all compounds tested hit in one or more screens of this group.
# KCNQ2 pot: potentiators of rat KCNQ2 potassium channel. Potassium voltage-gated channel subfamily KQT member 2 (Rattus norvegicus), O88943. CHO-K1 KCNQ2, FluxOR thallium flux fluorescence; active compounds read high. B-score at 10 µM. actives 0.54% (n = 310,000);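 active = fluorescence ratio B-score at least 3 SD of library B-scores, with initial fluorescence B-score within 3 of them, cut at about 5.3 in these data; same plate scores as AID 2156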;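 note: B-score of peak minus minimum over baseline fluorescence ratio after K+ and Tl+ stimulus; positive B-score means potentiation of KCNQ2 with more thallium influx and brighter signal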
# KCNQ2 block: rat KCNQ2 potassium channel inhibitors, primary screen, cell-based, CHO-K1, FluxOR thallium flux, B-score. Potassium voltage-gated channel subfamily KQT member 2 (Rattus norvegicus), O88943. 20 min; active compounds read low. B-score at 10 µM. actives 1.1% (n = 310,000). AID 2156, 2009;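 active = fluorescence ratio B-score at most minus 3 library SDs, with starting brightness B-score within 2 library SDs, cut at about -5.5 in these data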
# Numbers stand for hits; . = inactive; / = no result given.
SMILES,KCNQ2 pot,KCNQ2 block
CN(C)c1ccc(/C=N/N2CCN(c3ccccn3)CC2)cc1,/,.
CC(C)Cn1c(-c2cc([N+](=O)[O-])ccc2Cl)nc2c1c(=O)[nH]c(=O)n2Cc1ccccc1,7.44,.
CCn1c(SCC(=O)NC2CCCC2)nnc1C(C)C,.,.
O=C(NCc1ccon1)C1CCC(=O)N(CCc2cccc(F)c2)C1 (stereo not given),/,.
Cc1ccc(S(=O)(=O)Nc2ccsc2C#N)cc1,/,.
Cn1ncc([N+](=O)[O-])c1C(=O)NC1CCCCC1,.,.
COc1cccc(NC(=O)CC2C(=O)NC3CCCCC3N2C(=O)c2ccc(F)cc2)c1 (stereo not given),.,.
COC(=O)NNC(=O)C(C)Oc1ccc(Cl)cc1Cl (stereo not given),/,.
O=C(CC(=O)N/N=C/c1c(Cl)cccc1Cl)NCc1cccnc1,.,.
Oc1oc(-c2cccc3ccccc23)nc1/C=N/c1nccs1,9.4,.
CCOC(=O)c1c(N2C(=O)C3C4C=CC(C4)C3C2=O)sc2c1CCC(C)C2 (stereo not given),6.7,.
COc1ccc(-c2cc3nc(C)cc(N4CC(C)CC(C)C4)n3n2)cc1 (stereo not given),.,-6
CC(=O)C1=C(C)NC(SCC(=O)c2ccc(F)cc2)=C(C#N)C1c1ccco1 (stereo not given),.,.
O=C(COc1ccc(C(=O)NCCN2CCOCC2)cc1)Nc1cccc(C(F)(F)F)c1,.,-5.7
COc1cc2c(cc1OC)CN(C(=O)C1CCCN1S(=O)(=O)c1ccc(F)cc1)CC2 (stereo not given),.,.
COC(=O)CN1C(=S)N(C)C(=O)/C1=C/c1cccs1,/,.
COc1ccccc1N1CCN(Cc2cnc3ccc(Cl)cn23)CC1,/,.
COc1ccc(CC2(C)OC(c3ccc([N+](=O)[O-])cc3)=NN2C(C)=O)cc1 (stereo not given),.,-6.22
O=C(NCC(c1cccs1)N1CCc2ccccc21)c1ccccc1 (stereo not given),/,.
CO/N=C(\Cn1ncc(NC2CCCCC2)c(Br)c1=O)c1ccc(Cl)cc1,.,-6.15
NS(=O)(=O)c1ccc(CCNC(c2ccccc2)c2ccccc2)cc1,.,.
CCn1nc(C(=O)Nc2ccc3nc(C)sc3c2)c2ccccc2c1=O,.,.
COc1ccc(N2CCOCC2)c(NC(=O)c2cc3ccccc3o2)c1,.,-7.34
O=C(C1CC(=O)N(c2ccccc2)C1)N1CCN(c2ccc(F)cc2)CC1 (stereo not given),/,.
Cc1ccc(S(=O)(=O)N2CCCC2C(=O)NCc2ccncc2)cc1 (stereo not given),.,.
SMILES,KCNQ2 pot,KCNQ2 block
COc1ccccc1CNC(=O)Cn1cc([N+](=O)[O-])ccc1=O,.,.
COc1ccc(C2CC(c3cccs3)=Nc3ccccc3S2)cc1 (stereo not given),.,-6
CCC(NS(=O)(=O)c1ccc(C)cc1)C(=O)N1CCOCCOCCOCCOCC1 (stereo not given),.,.
CN(C)C(=O)c1c2c(nc3ccccc13)-c1ccccc1CC2,.,-6.1
O=C(/C=C/c1cn(-c2ccccc2)nc1-c1cccc(Cl)c1)N1CCN(c2ccccn2)CC1,.,-5.7
CCCC[C@@H]1CNC(=O)C(=O)N1CCCc1cc(OC)c(OC)c(OC)c1,.,.
Cc1cccn2c(/C=N/OCc3ccc(F)cc3)c(-c3ccc(Cl)cc3)nc12,.,-6.57
CCOC(=O)Cc1csc(NC(=O)COc2cc(C)cc(C)c2)n1,.,.
Cc1ccc(NC(=O)CCNS(=O)(=O)c2ccc(OC(F)(F)F)cc2)c(O)c1,.,.
Cc1ccc(-c2noc(CN(C(=O)CCCN3C(=O)c4ccccc4C3=O)C(C)C)n2)cc1,/,.
CC1(C)Nc2ccccc2N(Cc2ccc([N+](=O)[O-])cc2)C1=O,/,.
Cc1nc(N)sc1-c1csc(Nc2ccc(Cl)cn2)n1,.,.
COc1ccccc1N(Cc1ccccc1)S(=O)(=O)c1cccc(C(=O)Nc2cccc(C)n2)c1,.,-6.44
Cc1ccc(/C=C/C(=O)N2CCN(c3ncccn3)CC2)o1,8.9,.
CC(NC(=O)Nc1ccc(Cl)cc1)c1ccc2c(c1)OCO2 (stereo not given),/,.
CCc1ccc(NC(=O)CSCc2nc(N)nc(Nc3ccccc3CC)n2)cc1,15,.
Cc1ccc(F)cc1NC(=O)CCOc1ccccc1,/,.
Cc1ccccc1N1CCN(c2ncnc3c2cnn3Cc2ccc(Cl)cc2)CC1,.,-5.7
C/C(N)=C(/C#N)C(=O)COC(=O)CC1CCCC1,/,.
CCNc1nc(NC(C)C)nc(Oc2ccc(=O)n(C)n2)n1,/,.
COc1ccc(S(=O)(=O)N2CCCC(C(=O)NC3CC3)C2)cc1Cl (stereo not given),.,.
Cc1[nH][nH]c(=O)c1C(c1ccc(-c2cccc(C(=O)O)c2)o1)c1c(C)[nH][nH]c1=O,/,.
S=c1[nH]nc(-c2cc(-c3ccccn3)nc3ccccc23)o1,.,.
CC(=O)Nc1ccc(NC2CCCCC2NS(=O)(=O)c2ccccc2)cc1 (stereo not given),.,.
CN(Cc1ccccc1)Cc1c(F)cccc1F,6.6,.
SMILES,KCNQ2 pot,KCNQ2 block
Cc1ccc(CNC(=O)c2cn(C3CCCC3)c(=O)c3c2c2ccccc2n3C)o1,.,-7.98
CCOC(=O)C1CCN(Cc2cccc(Oc3ccc(Cl)cc3)c2)CC1,/,.
Cc1ccc(NC(=O)NC2CCCc3ccccc32)cc1 (stereo not given),.,-5.8
CCOC(=O)c1cc(C)sc1N1C(=O)C2C3C=CC(C3)C2C1=O (stereo not given),.,.
COc1ccc(N2CC(C(=O)N(CC(C)C)c3c(N)n(Cc4ccccc4)c(=O)[nH]c3=O)CC2=O)c(OC)c1 (stereo not given),.,.
O=c1c2ccccc2[nH]c(=S)n1CCN1CCCCC1,.,.
O=C(CC12CC3CC(CC(C3)C1)C2)NC(Cc1ccccc1)C(=O)O (stereo not given),.,.
COC(=O)C1CCCN1C(=O)COc1ccc(Br)cc1Cl (stereo not given),6.6,.
Cc1ccc(OCCN2CCN(c3ncnc4sc(C)c(C)c34)CC2)cc1,/,.
COC(=O)c1ccccc1NC(=O)c1ccc(COc2ccc(C)c(C)c2)o1,.,-6.59
Cc1ccc(/C=C2\SC(N3CCCCC3)=NC2=O)cc1,.,.
CCCCNCc1cc(Br)c(OCC(=O)NCc2ccccc2)c(OC)c1,/,.
Cc1ccc(-n2nc(C)c3c(C)c(CCC(=O)Nc4ccc(CN5CCCC5)cc4)c(C)nc32)cc1,.,-7.9
Cc1cc(C)n(C(=O)CNC(=O)c2cccc(F)c2)n1,.,.
COc1cc2c(cc1NC(=O)/C=C/c1ccc([N+](=O)[O-])cc1)oc1ccccc12,5.61,.
COc1ccc(OC)c(NC(=O)C(=O)NNC(=O)c2cccs2)c1,.,.
Cc1cc(Nc2nn(C)c(N)c2C#N)ccc1F,.,.
O=C(CSc1nc2ccccc2nc1N1CCOCC1)N1CCN(c2ccccc2)CC1,.,.
CCC(C)c1ccccc1NC(=O)Cc1coc2cc3c(cc12)CCC3 (stereo not given),7.67,.
CC(C)=CC(=O)Nc1ccc(OCc2ccccc2)cc1,7.6,.
COc1ccc(-c2nnc(SCC(=O)Nc3ncc(C)s3)n2-c2ccccc2)cc1OC,.,.
CC(Sc1nnc(NC2CCCCC2)s1)C(=O)Nc1ccc2c(c1)C(=O)c1ccccc1C2=O (stereo not given),.,.
CCOc1ccccc1NC(=O)C(OC(=O)c1ccc(CC)cc1)c1ccccc1 (stereo not given),.,-6.4
O=C(COc1cccc2ccccc12)N1c2ccccc2CCc2ccccc21,.,-7.15
CCOC(=O)Cn1c(=NC(=O)CSC(C)=O)sc2ccccc21,.,-6.8

# From PubChem BioAssay
